Screening data (PubChem BioAssay)
Tau fibril FP = tau fibrillization inhibition (FP); 280,000 tested, 0.39% active; K18 P301L tau heparin fibrillization, Alexa594 FP, 6 h; Potency, µM (doses to about 57.7 µM), inactives show top-dose activity, negative = inhibition, usual class: inhibitors; AID 1468; P10636; further: nearly all actives have a fitted effect of over 55% in size
Target sequence (P10636 561-689 P618L limits assumed): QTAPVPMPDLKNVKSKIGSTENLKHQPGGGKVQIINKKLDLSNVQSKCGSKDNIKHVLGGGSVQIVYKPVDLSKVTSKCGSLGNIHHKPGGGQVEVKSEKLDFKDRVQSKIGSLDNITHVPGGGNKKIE
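Steps: dispense K18 P301L tau (15 uM plus 0.24 uM Alexa 594 tracer, final) in pH 7 sodium acetate; add compound; add heparin (20 uM final); incubate 6 hr, 37 C; add ThT (30 uM final); after 1 hr ambient, read FP.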
Tau fluor cs = counter-screen for tau fibril formation inhibitors; 280,000 tested, 0.93% active; Potency, µM (doses to about 57.7 µM), inactives show at the highest dose activity change, negative = decrease; tau K18 P301L Alexa594 fluorescence, heparin fibrillization; further: nearly all actives have a fitted effect of over 55% in size
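Human K18 P301L tau (15 uM unlabeled plus 0.24 uM Alexa 594-labeled, final) in 100 mM sodium acetate pH 7 was mixed with compound and 20 uM heparin and incubated 6 hr at 37 C.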
Tau ThT inhib = blocks human tau fibril formation measured by thioflavin T. P10636. recombinant tau K18 P301L, heparin-induced fibrillization, ThT fluorescence. Potency, µM (titrated, usually from 57.4 µM), without a hit: at the top dose activity, negative = inhibition, actives largely listed as inhibitors. 270,000 tested, 2.1% active. AID 1460; further: nearly all actives have a fitted effect of over 55% in size
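Fibril formation assay: tau K18 P301L at 15 uM with trace Alexa 594 label, heparin inducer 20 uM, pH 7 sodium acetate buffer, 37 C for 6 hr; endpoint ThT signal.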
NPSR antagonist = antagonists of human neuropeptide S receptor cAMP signaling; Q6W5P4; CHO-NPSR cells, cAMP TR-FRET, antagonist mode; Potency, µM (top dose mostly 38.3 µM), for inactives: at the highest dose activity change, negative = inhibition, most hits filed as inhibitors; 220,000 tested, 1% active; AID 1461; further: nearly all actives have a fitted effect of over 50% in size
Target sequence (Q6W5P4 whole entry, looked up): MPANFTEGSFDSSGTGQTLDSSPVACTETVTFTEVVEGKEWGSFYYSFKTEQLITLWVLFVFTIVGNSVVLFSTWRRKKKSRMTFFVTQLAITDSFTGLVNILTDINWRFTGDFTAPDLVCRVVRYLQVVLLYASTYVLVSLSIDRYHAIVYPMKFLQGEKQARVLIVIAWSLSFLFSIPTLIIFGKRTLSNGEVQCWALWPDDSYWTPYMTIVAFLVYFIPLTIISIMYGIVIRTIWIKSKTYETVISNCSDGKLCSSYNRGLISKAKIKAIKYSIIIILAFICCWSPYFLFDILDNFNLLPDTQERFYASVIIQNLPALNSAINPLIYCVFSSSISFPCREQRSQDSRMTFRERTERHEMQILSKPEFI
HPGD block = HPGD (human) dehydrogenase inhibition | 150,000 tested, 4.3% active | purified HPGD, NADH fluorescence kinetic, PGE2 substrate | P15428 | Potency, µM, for the others: at the highest dose activity change, negative = inhibition, hits mostly inhibitors; active means well fitted inhibition curve with a large enough effect, not every such curve was filed as active; inconclusive means small, poorly fitted or top-dose-only effect, or another doubt; inactive means no such curve, though single readings can be large or run the other way
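20 nM HPGD preincubated 15 min at room temperature with compound in 50 mM Tris-HCl pH 8, 0.01% Tween 20. Started with 1 mM NAD+ and 30 uM prostaglandin E2; NADH fluorescence (360/450 nm) read 5 times over 30-s intervals, last minus first.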
ALDH1A1 block = ALDH1A1 (human) enzyme inhibition. P00352. Purified ALDH1A1, NADH fluorescence, propionaldehyde substrate. Potency, µM (highest dose often 75.3 µM), for inactives: at the highest dose activity, negative = inhibition, usual class: inhibitors. 220,000 tested, 7.3% active; active means well fitted inhibition curve with a large enough effect, not every such curve was filed as active; inconclusive means small, poorly fitted or top-dose-only effect, or another doubt; inactive means no such curve, though single readings can be large or run the other way;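 further: plate controls were no enzyme wells and a reference inhibitor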
Active calls of the source: *; ? = inconclusive; · = no result shown; [ ] = remark or other dose. Only some compounds are listed: those with a hit (about 9.5% of all), similar ones and a draw of the others. Unless noted, the call rests on the fitted dose curve; in most records, active means well fitted curve in the direction sought with a large enough effect; inconclusive means small, poorly fitted or top-dose-only effect, or another doubt; inactive means no such curve, though single readings can be large; an effect the other way counts as inactive or inconclusive. Unless noted, on the % scale 0 is the no-effect control and ±100 the full control effect; potency means the concentration at half of the fitted maximal effect.

SMILES	Tau fibril FP	Tau fluor cs	Tau ThT inhib	NPSR antagonist	HPGD block	ALDH1A1 block
Cl/C=C/CCl	·	·	·	·	-5%	-3%
CC1CC2CC(=O)C3CCCN4CCCC2[C@]34C1 (some centres undefined)	-6%	-2%	-1%	·	-1%	8%
C#CCOS(=O)OC1CCCCC1Oc1ccc(C(C)(C)C)cc1 (centres undefined)	-2%	-7%	-1%	·	-19%	?
O=C1C2CCCN2C(c2ccncc2)N1c1ccc(Cl)c(Cl)c1 (centres undefined)	-10%	-23%	?	-14%[46.1 µM]	·	20µM*
COc1ccc(CCN)cc1O	0%	-4%	-7%	4%[46.1 µM]	-17%	5%
Cc1ccc(NC(=O)C2CCN(C(=O)c3cnn(-c4ccccc4)c3-n3cccc3)CC2)cc1Cl	-9%	?	-4%	·	·	·
O=C(Oc1ccccc1)N1CCC2(CCN(Cc3nccs3)CC2)CC1	·	·	·	·	-1%	-10%
COc1ccc2nc(N3CCN(C(=O)CS(=O)(=O)c4ccc(C)cc4)CC3)sc2c1	7%	-13%	?	·	·	·
CN1CCCCC1c1cccnc1 (centres undefined)	-1%	-9%	-7%	·	·	1%
O=C1NC(=O)N(Cc2ccc(F)cc2)C(=O)/C1=C\c1ccc(N2CCCC2)cc1	-5%	29%	25µM*	-10%	·	0.25µM*
CC1CC[C@@]2(OC1)OC1C(O)C3C4CC[C@H]5CC(O[C@@H]6O[C@@H](CO)[C@H](OC7OC(CO)C(O)C(OC8OCC(O)C(O)[C@H]8O)[C@@H]7O[C@@H]7OC(CO)[C@H](O)[C@@H](O[C@@H]8OC(CO)C(O)C(O)C8O)C7O)C(O)C6O)C(O)C[C@]5(C)C4CC[C@]3(C)C1C2C (some centres undefined)	10%	0%	-14%	·	-4%	-4%
CC1=NN(c2ccc(S(=O)(=O)O)cc2C)C(=[OH+])[C@H]1N=Nc1cc(S(=O)(=O)O)ccc1C(=O)O.O.[Cr]	·	·	·	·	-16%	?
COc1ccccc1N1C(=O)NC(=O)/C(=C\c2cnn(-c3ccccc3)c2)C1=O	-6%	-4%	?	-44%	·	8.9µM*
S=c1[nH]nc(-c2ccco2)n1/N=C/c1cccs1	8%	-8%	-13%	7%	28µM*	25µM*
CNc1ccccc1C(=O)O	-4%	-5%	-7%	·	?	?
O=C(Nc1cccc(C(F)(F)F)c1)Oc1ccccc1N1CCOCC1	?	-18%	-8%	13%	·	·
COc1ccc(Cn2c(N)c(C(=O)NCc3ccco3)c3nc4ccccc4nc32)cc1	-6%	?	20µM*	?	?	?
c1csc(CN2CC[C@@]3(CCCNC3)C2)n1	·	·	·	·	-13%	22µM*
O=C(CNC(=O)c1ccccc1Cl)Nc1ccc(Br)cc1C(=O)c1ccccc1	0%	-23%	-13%	-24%	28µM*	-5%
Brc1ccc(Oc2ccc(Br)cc2Br)c(Br)c1	·	·	·	·	-4%	?
CC[n+]1c(/C=C/N(C)c2ccccc2)sc2ccc(Cl)cc21	5%	?	?	-4%[46.1 µM]	-23%	16µM*
C[CH2][Hg][S]c1ccccc1C(=O)O	-8%	-14%	?	·	0.28µM*	0.18µM*
CCCCC(CC)COC(=O)c1ccccc1C(=O)OCC(CC)CCCC (centres undefined)	·	·	·	·	-7%	22µM*
CCN1CCN(S(=O)(=O)c2cnc(Cl)c(Br)c2)CC1	11%	1%	-4%	4%	6%	1.3µM*
C/C(O)=C(/C#N)C(=O)Nc1cc(Br)ccc1Br	3%	-8%	-15%	·	-8%	?
COC1=C[C@H]2[C@H]3Cc4ccc(OC)c(O)c4[C@@]2(CCN3C)CC1=O	?	-11%	-15%	·	-16%	3%
O=C(OCC(=O)c1ccc([N+](=O)[O-])cc1)/C(=C\c1ccc(Cl)cc1)NC(=O)c1ccccc1	-8%	?	13µM*	-4%[46.1 µM]	-5%	13µM*
COc1ccc(/C=C2\C(=O)NC(=O)N(Cc3ccccc3)C2=O)c(OC)c1OC	1%	1%	4%	-14%	·	10µM*
COc1cccc(N2CCN(Cc3cccc(Cl)c3)CC2)c1	5%	-18%	?	-8%[46.1 µM]	-13%	-5%
COc1ccc(C=C2C(=O)N(C)C(=O)N(C)C2=O)cc1CSc1ccccn1	-14%	-10%	?	-22%[46.1 µM]	25µM*	3.2µM*
